Laboratory results as given in PubChem BioAssay AID2629 (Broad Institute, 2010).
The whole screen tested about 320,000 compounds, of which about 1,900 (0.59%) were called active. Cut-off read from the data, not from the text of the source: active = inhibition mostly above about 10% (no sharp cut-off); inactive = mostly below about 6.7%. What follows is part of a selection rich in actives, with near analogues and random picks from the rest.

target: Protein LANA1 (Human herpesvirus 8 type P (isolate GK18)) (UniProt Q9QR71); experiment: blockers of LANA interaction with H2A/H2B – biochemical, FP readout, HTS, primary screen (AID 2629); conditions: cell-free LANA-H2A/H2B peptide, fluorescence polarization, stronger effect = higher value, concentration not given here
Sequence (Q9QR71 whole entry, looked up): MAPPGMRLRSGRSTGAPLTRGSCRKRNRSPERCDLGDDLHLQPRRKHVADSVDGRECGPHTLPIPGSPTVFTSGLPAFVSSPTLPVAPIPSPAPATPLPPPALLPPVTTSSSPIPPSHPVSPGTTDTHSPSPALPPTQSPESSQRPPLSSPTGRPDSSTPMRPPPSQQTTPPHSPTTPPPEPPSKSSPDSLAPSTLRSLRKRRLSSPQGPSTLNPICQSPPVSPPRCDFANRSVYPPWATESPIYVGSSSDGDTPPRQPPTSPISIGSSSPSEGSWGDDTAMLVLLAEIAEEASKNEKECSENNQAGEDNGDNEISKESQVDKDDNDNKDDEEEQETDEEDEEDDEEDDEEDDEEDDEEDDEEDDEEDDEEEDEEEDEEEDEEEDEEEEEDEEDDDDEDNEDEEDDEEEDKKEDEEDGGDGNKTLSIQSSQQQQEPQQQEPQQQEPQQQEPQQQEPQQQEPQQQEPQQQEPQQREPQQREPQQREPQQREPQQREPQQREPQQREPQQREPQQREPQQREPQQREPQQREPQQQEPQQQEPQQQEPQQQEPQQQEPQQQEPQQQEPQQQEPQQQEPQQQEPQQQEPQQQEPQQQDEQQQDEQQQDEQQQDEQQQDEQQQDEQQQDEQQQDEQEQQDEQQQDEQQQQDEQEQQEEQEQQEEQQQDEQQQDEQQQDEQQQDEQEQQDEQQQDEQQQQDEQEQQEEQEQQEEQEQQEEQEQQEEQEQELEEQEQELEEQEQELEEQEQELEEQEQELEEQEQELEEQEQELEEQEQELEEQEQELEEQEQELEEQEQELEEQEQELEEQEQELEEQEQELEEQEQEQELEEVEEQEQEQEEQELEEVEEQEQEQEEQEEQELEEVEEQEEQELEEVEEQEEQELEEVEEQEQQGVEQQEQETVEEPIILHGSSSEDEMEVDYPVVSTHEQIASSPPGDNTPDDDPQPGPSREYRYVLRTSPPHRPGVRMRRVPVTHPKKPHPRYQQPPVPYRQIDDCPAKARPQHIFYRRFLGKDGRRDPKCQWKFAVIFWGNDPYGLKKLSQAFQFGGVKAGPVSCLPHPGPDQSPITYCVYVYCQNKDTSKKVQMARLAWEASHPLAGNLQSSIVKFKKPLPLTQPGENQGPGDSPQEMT

Structure (SMILES) | inhibition
O=C(COc1nc2ccccc2nc1N1CCOCC1)NCC(F)(F)F | 0.0185% (inactive)
COC(=O)Cc1csc(/N=C/c2c(O)n(-c3cccc(C(F)(F)F)c3)c(=O)c3ccccc23)n1 | -3.9% (inactive)
COc1c(Br)cc2c(C)c(C(=O)N3CCOCC3)oc2c1Br | -7.01% (inactive)
C[C@@H](C(=O)Nc1ccc2ccccc2c1)[C@@H]1C[C@@]1(C)[C@@H](NC(=O)c1cccnc1)c1ccccc1 | 1.66% (inactive)
COc1cc(C(=S)N2CCOCC2)ccc1O | 9.41% (inactive)
CC1Cc2ccccc2N1C(=O)CSc1nnc(C2CC2)n1C (centres undefined) | 5.57% (inactive)
N#CC1=C(SCc2ccc(C#N)cc2)N=C(N)C(c2nc(-c3ccccc3)cs2)C12CCCCC2 (centres undefined) | 5.1% (inactive)
CC(C)(C)n1c(=O)[nH]c2c(c1=O)CCC2 | 23.6% (active)
CC(C)(C)OC(=O)C[C@H]1C/C=C\C[C@@H](CC(=O)N[C@H](CO)Cc2ccccc2)C(=O)NC[C@@H](c2ccccc2)OC1=O | -0.906% (inactive)
O=C(CNC(=O)c1ccc(-c2ccccc2)cc1)OCc1ccc(Cl)cc1 | -3.98% (inactive)
COC(=O)c1ccc(S(=O)(=O)N2CCC(c3nc4ccccc4o3)CC2)cc1 | 1.89% (inactive)
C[C@H](NC(=O)c1ccccc1Cl)C(=O)OCC(=O)N1CCN(c2ccccc2)CC1 | 41% (active)
CCOc1ccc(CCNC(=O)COC(=O)c2c(OC)cccc2OC)cc1OCC | 1.41% (inactive)
Cc1cc(N2C(=O)c3ccc(C(=O)NCc4ccccc4)cc3C2=O)no1 | 0.191% (inactive)
CCCCNc1ccc(C(=O)Nc2cccc(C)n2)cc1[N+](=O)[O-] | -3.43% (inactive)
COc1ccc(/C=C(/NC(=O)c2ccco2)C(=O)Nc2ccc(C(C)=O)cc2)cc1 | 3.73% (inactive)
FC(F)(F)c1cnc(Oc2ccccc2-c2nnc(-c3ccc(Cl)cc3)o2)c(Cl)c1 | 0.331% (inactive)
Cc1ccc(SC(C)C(=O)NCc2ccc(F)cc2)cc1 (centres undefined) | -1.45% (inactive)
CC(=O)c1cc(C#N)c(SCC(=O)C(C)(C)C)nc1C | -1.09% (inactive)
COc1ccc(C(=O)NC(C)c2nccs2)cc1OC1CCN(C(C)C)CC1 (centres undefined) | 4.31% (inactive)

Structure (SMILES) | inhibition
CCn1c(SCC(=O)NNC(=O)c2ccc(OC)cc2)nnc1C(C)C | -0.104% (inactive)
COc1ccc(CCc2nnc(CCC(=O)NCc3cnn(-c4ccccc4C)c3)o2)cc1 | 16.6% (inactive)
C=CCC[C@@H](Cc1ccc(F)cc1)C(=O)OC[C@H](Cc1c[nH]c2ccccc12)NC(=O)[C@@H](CC=C)CC(=O)N(CCO)Cc1ccccc1 | 3.67% (inactive)
Cc1ccc(NC(=O)/C(=C\c2ccccc2)NC(=O)c2ccco2)cc1 | 15.5% (active)
Cc1ncoc1C(=O)N1CCCC(C(=O)c2ccc3c4c(cccc24)CC3)C1 (centres undefined) | 1.25% (inactive)
O=C(CN1CCN(c2cccc(Cl)c2)CC1)Nc1ccc(S(=O)(=O)N2CCOCC2)cc1 | 145% (active)
CN(C(=O)c1cc2c(=O)n3ccccc3nc2s1)C1CCCCC1 | -5.4% (inactive)
COc1cccc(N(C(=O)c2ccn[nH]2)C2(C(=O)Nc3c(C)cccc3C)CCCCC2)c1 | 83.6% (active)
O=CN1CCN(C(=O)c2ccc3c(c2)OCO3)CC1 | 39.6% (active)
Cc1ccc(C)c(NC(=O)COC(=O)CSc2ccccc2)c1 | -1.08% (inactive)
Oc1ccccc1N1CCN(C(=S)NCc2ccccc2)CC1 | 18.4% (active)
O=C(CCCOc1ccccc1)NNC(=O)c1ccc(Cl)cc1 | 3.13% (inactive)
CC(=O)n1cc([C@@H]2C=C(C(=O)N3CCN(Cc4ccc5c(c4)OCO5)CC3)O[C@H](OCc3ccc(CO)cc3)C2)c2ccccc21 | 1.33% (inactive)
CC1Cc2ccccc2N1C(=O)CSc1nnc(-c2ccc(S(=O)(=O)N3CCCC3)cc2)n1C (centres undefined) | 14.5% (active)
CCOc1cc(C2C(C(=O)c3ccco3)=C(O)C(=O)N2Cc2ccccc2)ccc1O (centres undefined) | 2.24% (inactive)
COc1ccc(C(CCN(Cc2ccc(OC)c(OC)c2)C(=O)CCl)c2ccccc2)cc1 (centres undefined) | -1.72% (inactive)
O=C(NC(CC(=O)N1CCN(c2ccccc2)CC1)c1ccccc1)c1ccccc1Cl (centres undefined) | 4.7% (inactive)
O=C(C1CCN(S(=O)(=O)Cc2ccccc2)CC1)N1CCCc2ccccc21 | 1.2% (inactive)
CC(=O)Nc1ccc(S(=O)(=O)NNC(=O)CCc2ccccc2)cc1 | -3.72% (inactive)
COc1ccc(OC)c(C(=O)c2coc3ccc(O)c(CN4CCOCC4)c23)c1 | -2.58% (inactive)

Structure (SMILES) | inhibition
Cc1ccc2c(c1)-c1c(ssc1=S)C(C)(C)N2C(=O)CN1C(=O)c2ccccc2C1=O | -1.1% (inactive)
COc1cc(NC(=O)c2[nH]cnc2C(N)=O)cc(C(=O)Nc2cccc(C(F)(F)F)c2)c1 | -1.33% (inactive)
CC(C)Oc1ccc(Oc2ccc(C(F)(F)F)cn2)cc1 | 0.437% (inactive)
COc1ccc(NC(=O)C2CCCN(S(=O)(=O)c3cccc4cccnc34)C2)cc1 (centres undefined) | -2.43% (inactive)
Cc1cccn2c(=O)c(/C=C(\C#N)S(=O)(=O)c3ccc(Cl)cc3)c(N3CCC(C(N)=O)CC3)nc12 | -0.0722% (inactive)
CC1=NN(C(=O)c2ccc(Br)cc2)C(O)(c2ccccc2)C1 (centres undefined) | 15.6% (active)
COc1ccc(S(=O)(=O)N(C)C[C@@H]2Oc3ccc(NC(=O)Nc4c(C)noc4C)cc3C(=O)N([C@H](C)CO)C[C@@H]2C)cc1 | 4.41% (inactive)
O=C(Nc1cccc(-c2cscn2)c1)C1CCN(Cc2ccsc2)CC1 | 4.95% (inactive)
COCCNc1ncnc2c1nc1n2CCCC1 | 3% (inactive)
CCCc1nc2c(C)cc(-c3nc4ccccc4n3C)cc2n1Cc1ccc(-c2ccccc2C(=O)O)cc1 | -5.17% (inactive)
O=C(Cn1nnc2ccccc2c1=O)Nc1cc(C(F)(F)F)ccc1N1CCOCC1 | 15.8% (active)
Cc1cc(C)cc(C(=O)NC(CC(N)=O)c2ccc(N3CCC(N4CCCCC4)CC3)c([N+](=O)[O-])c2)c1 (centres undefined) | -1.95% (inactive)
CCC1=Nc2cc(C(=O)NCCCN3CCOCC3)ccc2Sc2ccc(Br)cc21 | 3.58% (inactive)
COc1ccc(C)cc1Nc1nc(C)nc2c1oc1ccccc12 | 3.52% (inactive)
COc1ccc2oc(=N)c(C(=O)Nc3ccc(Br)cc3)cc2c1 | 1.77% (inactive)
CCc1ccccc1NC(=O)CN(C)C(=O)c1cc(C2CC2)nn1-c1ccccc1 | -3.11% (inactive)
Cc1ccc(NC(=O)COc2coc(CN3CCc4ccccc4C3)cc2=O)cc1Cl | -6.2% (inactive)
CCCCN=C1N/C(=C\c2ccco2)C(=O)N1c1ccccc1 | -4.75% (inactive)
O=C(CN1CCCC1)Nc1sc2c(c1C(=O)Nc1ccccc1)CCCC2 | -9.6% (inactive)
